Experimental data from the supplement of paper PMC6555819.

Assays:
Test in all cases: PBM binding z-score (relative to random genomic background probes); higher = stronger binding; sequences stand for … in GC…GCGATTGACAGCGTAGAATGAAGG
[1] = test system: FXR:RXRa (NR concentration 270 nM, RXRa partner concentration 90 nM)
Outline: (§1)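 Ligand-free nuclear receptor dimers were applied to custom Agilent 4×180K protein-binding microarrays whose double-stranded probes carried direct-repeat seeds, single-nucleotide variants, half-site ablations and random human genomic background sequences in 34-nt variable regions. Incubation lasted 1 h. Binding z-scores were computed against the random background probes from regression-normalized fluorescence.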

[2] = test system: LXRa:RXRa (NR concentration 270 nM, RXRa partner concentration 90 nM)
Outline: as §1

[3] = test system: LXRa homodimer (NR concentration 270 nM)
Outline: as §1

[4] = test system: LXRb:RXRa (NR concentration 270 nM, RXRa partner concentration 90 nM)
Outline: as §1

[5] = test system: LXRb homodimer (NR concentration 270 nM)
Outline: as §1

[6] = test system: PPARa:RXRa (NR concentration 270 nM, RXRa partner concentration 90 nM)
Outline: as §1

[7] = test system: PPARg:RXRa (NR concentration 180 nM, RXRa partner concentration 90 nM)
Outline: as §1

[8] = test system: PPARg:RXRa 270nM:90nM, anti-RXR (NR concentration 270 nM, RXRa partner concentration 90 nM)
Outline: as §1

[9] = test system: PPARg:RXRa 30nM:10nM, anti-RXR (NR concentration 30 nM, RXRa partner concentration 10 nM)
Outline: as §1

[10] = test system: PPARg:RXRa 90nM:30nM, anti-RXR (NR concentration 90 nM, RXRa partner concentration 30 nM)
Outline: as §1

[11] = test system: PPARg:RXRa DBDmut IVT, anti-RXR (DBD mutation: RXRa K156A/R161A, NR concentration 270 nM, RXRa partner concentration 90 nM)
Outline: as §1

[12] = test system: PPARg:RXRa IVT, anti-PPARg (NR concentration 270 nM, RXRa partner concentration 90 nM)
Outline: as §1

[13] = test system: PPARg DBDmut:RXRa IVT, anti-PPARg (DBD mutation: PPARg1 K132A/R137A, NR concentration 270 nM, RXRa partner concentration 90 nM)
Outline: as §1

[14] = test system: PPARg DBDmut IVT, anti-PPARg (DBD mutation: PPARg1 K132A/R137A, NR concentration 270 nM)
Outline: as §1

[15] = test system: PPARg homodimer (NR concentration 180 nM)
Outline: as §1

[16] = test system: PXR:RXRa (NR concentration 270 nM, RXRa partner concentration 90 nM)
Outline: as §1

[17] = test system: PXR homodimer (NR concentration 270 nM)
Outline: as §1

[18] = test system: RARa:RXR (NR concentration 270 nM, RXRa partner concentration 90 nM)
Outline: as §1

[19] = test system: RARa homodimer (NR concentration 270 nM)
Outline: as §1

[20] = test system: RARb:RXRa (NR concentration 270 nM, RXRa partner concentration 90 nM)
Outline: as §1

Row | Sequence | PBM binding z-score [1] | PBM binding z-score [2] | PBM binding z-score [3] | PBM binding z-score [4] | PBM binding z-score [5] | PBM binding z-score [6] | PBM binding z-score [7] | PBM binding z-score [8] | PBM binding z-score [9] | PBM binding z-score [10] | PBM binding z-score [11] | PBM binding z-score [12] | PBM binding z-score [13] | PBM binding z-score [14] | PBM binding z-score [15] | PBM binding z-score [16] | PBM binding z-score [17] | PBM binding z-score [18] | PBM binding z-score [19] | PBM binding z-score [20]
1 | TGTCAAAGTTCAGAGGTAACGTAAGTATCCACAC | 4.53 | 4.37 | 1.55 | 2.56 | 0.204 | 4.07 | 6.27 | 6.33 | 3.46 | 6.02 | -0.368 | 3.54 | 0.775 | 1.39 | 2.26 | 3.39 | 0.858 | 3.43 | 0.97 | 4.36
2 | ATATGTAGCTTAGCTGGGGTCATTCAGACTAGGC | 3.34 | 3.44 | 1.49 | 4.21 | 0.639 | 4.15 | 1.15 | 2.3 | 0.587 | 1.59 | 0.33 | 0.991 | 0.947 | 0.695 | 1.04 | 5.29 | 1.48 | 4.92 | 0.298 | 2.4
3 | AGAATGAGGTTATACGTAGATCTGGGAAGAAAGT | 2.02 | 1.53 | -0.23 | 1.2 | -0.294 | 3.14 | 1.88 | 2 | 0.653 | 1.38 | 3.58 | 2.08 | 0.645 | 0.965 | 0.546 | 0.994 | 0.44 | 1.5 | -0.128 | 1.23
4 | GCGACTGGGGCAAATCAGGTTACCATAAGGTTGG | 0.683 | 0.358 | -0.1 | 0.749 | -0.654 | 1.73 | 1.28 | 1.07 | -0.18 | 0.553 | 4.37 | 3.69 | -0.276 | -0.972 | 0.782 | 1.1 | -0.422 | 0.759 | -0.444 | 1.14
5 | TCGAATAGGTTAGTCGGGGCATTCAGCCAACATA | 0.693 | 0.608 | -0.0621 | 1.02 | -0.284 | 1.29 | 0.133 | 1.54 | 2.74 | 1.94 | 2.05 | 0.81 | -0.355 | -0.412 | 0.278 | 0.59 | 0.0716 | 0.628 | -0.516 | 1.06
6 | TCATATAGGAAAATGCTAGGTGAAAGTCCGATCT | 1.09 | 0.845 | 0.237 | 0.489 | -0.0669 | 0.728 | 0.487 | 2.3 | 4.01 | 3.28 | 2.71 | 0.68 | 0.369 | 0.466 | 0.42 | 0.59 | 0.397 | 0.636 | 1.22 | 0.176
7 | TAGCCTAGGTCATGGCCCAGTATACCACGCGAAC | 4.7 | 3.85 | 0.774 | 2.64 | -0.293 | 4.33 | 4.27 | 3.99 | 1.14 | 2.95 | 1.98 | 4.42 | 0.172 | -0.0252 | 3.1 | 1.91 | -0.224 | 3.53 | 0.397 | 4.01
8 | CCGACTGGGGCAGAAAGGTTAACATACCATCCGG | 0.257 | 0.795 | 0.102 | 1.32 | -1.1 | 2.45 | 1.92 | 2.76 | 1.1 | 2.38 | 1.78 | 2.39 | -0.202 | -1.36 | 1.53 | 1.19 | -0.126 | 1.95 | 0.0538 | 1.98
9 | GATACAGGGTCAAGGGCAGAGTACGCGTATTGAT | 6.94 | 4.74 | 0.422 | 4.1 | 0.257 | 5.92 | 6.21 | 5.97 | 2.9 | 4.69 | 2.9 | 4.2 | 0.998 | 0.413 | 2.15 | 4.01 | 0.827 | 4.22 | 0.496 | 4.77
10 | CGTCAAAGTTCAAGGTAACGTGACAGAAAGCAGC | 5.87 | 5.39 | 2.53 | 3.27 | 0.738 | 4.34 | 4.02 | 4.9 | 2.23 | 3.9 | 0.641 | 2.15 | 0.0239 | 0.308 | 2.16 | 4.21 | 2.13 | 3.56 | 1.05 | 5.08
11 | CCGACTGGTGCAGAAAGGTTACCATACCATCCGG | 0.086 | 0.429 | -0.181 | 0.491 | -0.9 | 1.73 | 0.848 | 1.18 | -0.313 | 0.336 | -0.779 | -0.294 | -0.872 | -1.11 | 1.03 | 1 | 0.0978 | 1.65 | -0.557 | 1.43
12 | TCATATAGGTAAAGGTGAACGTCGAACGATATGA | 1.01 | 1.27 | -0.125 | 1.25 | -0.0636 | 3.18 | 4.94 | 4.76 | 4.7 | 5.08 | 3.97 | 4.38 | 1.68 | 1.19 | 1.37 | 0.966 | 0.23 | 1.74 | 0.665 | 2.09
13 | CCTAGCAGGCCAATCTGGGTCACACAAGGCTTGA | 1.88 | 1.82 | -0.247 | 1.21 | -0.968 | 3.68 | 3.08 | 2.68 | 0.555 | 2.1 | 4.53 | 5.23 | 0.519 | -0.276 | 0.856 | 1.56 | -0.6 | 1.86 | 0.119 | 1.76
14 | AGAACGTGGGCAATGAGTTGATAGCACGGGTGGC | -0.669 | -0.786 | -0.475 | -1.07 | -0.973 | -0.601 | 0.723 | -0.543 | -0.342 | -0.679 | -0.374 | -0.0857 | -0.361 | -0.494 | -0.516 | -0.399 | -0.204 | -0.5 | -0.521 | -0.261
15 | AGAATGAGATTAAGATCAGGGAAACAGAATACAT | -0.282 | -0.601 | -0.0604 | -0.466 | -0.594 | -0.494 | 0.75 | -0.304 | 0.17 | -0.228 | -0.828 | -0.427 | 0.0625 | 0.018 | 0.131 | -0.366 | 0.121 | -0.347 | -0.129 | -1.06
16 | AGAATGAGGTTATTAAGATCAGGGACTTGCGGTC | 1.59 | 1.49 | 0.193 | 1.13 | 0.02 | 2.5 | 1.59 | 1.87 | 0.187 | 1.08 | 3.54 | 2.69 | 0.364 | 0.0807 | 0.911 | 1.15 | 0.684 | 1.36 | 0.425 | 1.37
17 | CCAGACAGGTGAGAAGGGAACTCAGCCTCGATTA | -0.0941 | -0.0473 | 0.111 | -0.208 | -0.526 | -0.0624 | 0.318 | 0.174 | -0.465 | -0.306 | 0.589 | 0.343 | -0.35 | -0.943 | 0.62 | -0.225 | 0.169 | -0.0265 | 0.727 | 0.228
18 | CGTCAAAGTTCAACTAAGGTAATGTAAAGCACGC | 7.02 | 6.36 | 3.99 | 4.15 | 2.17 | 5.15 | 5 | 5.65 | 2.56 | 4.42 | 0.526 | 2.28 | 0.986 | 1.3 | 3.39 | 5.58 | 3.59 | 4.17 | 1.99 | 5.18
